Measurements as given in PubChem BioAssay (Tox21).
Records with an inconclusive call do not appear. Activity calls are given as the source filed them. Calls come from the whole dose curve; as a rule, active = well fitted cell-killing curve with a large enough effect in the repeat runs; inconclusive = weak or mixed curves, or effect the other way; inactive = flat fitted curve, though single readings scatter.

Assay: cAMP Responsive Elements (CRE) small molecule antagonists, cell-based qHTS assay: qHTS cell viability counter screen (AID 2060913); note: nearly all actives have a fitted effect of over 40% in size
Conditions: CRE-bla HEK293T viability, CellTiter-Glo luminescence, 5 h; series mostly up to 92.4 µM; viability change, negative = cytotoxic: at the top concentration
In short: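 CRE-bla HEK293T cells were seeded in assay medium with 10% dialyzed FBS, incubated 18 hrs at 37 C, then exposed to compounds plus 0.25 uM final NKH477 for 3 hrs. Viability was read by CellTiter-Glo luminescence after 30 min, in the same wells.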
% is set by controls: 0 for no effect and ±100 for the full control effect; potency is the fitted concentration of half-maximal effect.

Structure (SMILES) | Potency | viability change, negative = cytotoxic
Oc1cc(Cl)c(Cl)c(Cl)c1 | 51.7 µM (active) | –
O=C(O)c1ccccc1C(=O)Nc1cccc2ccccc12 | – | 2.86% (inactive)
Oc1ccc2c3c1O[C@H]1[C@@H](O)C=C[C@H]4[C@@H](C2)NCC[C@@]341 | – | -2.4% (inactive)
CC[C@H](C)[C@H]1O[C@]2(C=C[C@@H]1C)C[C@@H]1C[C@@H](C/C=C(\C)[C@@H](O[C@H]3C[C@H](OC)[C@@H](O[C@H]4C[C@H](OC)[C@@H](NC)[C@H](C)O4)[C@H](C)O3)[C@@H](C)/C=C/C=C3\CO[C@@H]4[C@H](O)C(C)=C[C@@H](C(=O)O1)[C@]34O)O2 | 15.4 µM (active) | –
CCN(CC)c1c([N+](=O)[O-])cc(C(F)(F)F)c(N)c1[N+](=O)[O-] | 54.5 µM (active) | –
O=c1c2ccccc2c(=O)c2c1cc(Cl)c1[nH]c3c([nH]c12)c(Cl)cc1c(=O)c2ccccc2c(=O)c13 | – | 1.78% (inactive)
ClC(Cl)(Cl)C(Cl)(Cl)Cl | – | 1.9% (inactive)
Nc1c(Cl)c(F)nc(OCC(=O)O)c1Cl | – | -6.16% (inactive)
O=[N+]([O-])O | inactive | –
COP(=O)(OC)Oc1ccc([N+](=O)[O-])cc1 | – | -18.6% (inactive)
CC(C)[C@H](C(=O)O[C@H](C#N)c1cccc(Oc2ccccc2)c1)c1ccc(Cl)cc1 | – | -14.6% (inactive)
CC(C)Oc1cccc(NC(=O)c2ccccc2C(F)(F)F)c1 | – | 0.493% (inactive)
CCN(CCO)CCn1c(Cc2ccccc2)nc2c1c(=O)n(C)c(=O)n2C | – | -1.53% [at 42.5 µM] (inactive)
O.O.O.O.O.O.O.O=S(=O)([O-])[O-].[Co+2] | – | 15.2% (inactive)
CCNC(=O)NC(=O)/C(C#N)=N/OC | – | 7.73% (inactive)
CC1(C)C(C(=O)OC(C#N)c2cccc(Oc3ccccc3)c2)C1(C)C (stereo not given) | inactive | –
O=NN(c1ccccc1)c1ccccc1 | inactive | –
COc1nn(CSP(=S)(OC)OC)c(=O)s1 | – | -10.4% (inactive)
COc1ccc(C=O)cc1 | inactive | –
N#CS | inactive | –

Structure (SMILES) | Potency | viability change, negative = cytotoxic
c1ccc(N2CCNCC2)cc1 | – | 5.21% [at 42.5 µM] (inactive)
O=CCCl | – | -0.645% (inactive)
CNNC | – | -6.6% (inactive)
O=[N+]([O-])c1c(Cl)c(Cl)c(Cl)c(Cl)c1Cl | inactive | –
C1CC2OC2CC1C1CO1 (stereo not given) | inactive | –
Nc1ccc(Sc2ccc(N)cc2)cc1 | – | 4.2% (inactive)
CCOP(=O)(N=C1SCCS1)OCC | – | 4.74% (inactive)
NC(=O)c1ccc(N)nc1 | – | 4.37% (inactive)
CC(C)C(Nc1ccc(C(F)(F)F)cc1Cl)C(=O)OC(C#N)c1cccc(Oc2ccccc2)c1 (stereo not given) | – | -19.5% (inactive)
CCOC(=O)COc1ccc(Cl)cc1Cl | – | 2.27% (inactive)
CC1=C2C[C@H]3[C@@H](CC=C4C[C@@H](O)CC[C@@]43C)[C@@H]2CC[C@]12O[C@@H]1C[C@H](C)CN[C@H]1[C@H]2C | – | 1.22% [at 42.5 µM] (inactive)
Clc1ccc(CCC(Cn2ccnc2)Sc2c(Cl)cccc2Cl)cc1 (stereo not given) | – | -13.5% [at 42.5 µM] (inactive)
CCOP(OCC)OCC | inactive | –
CC[n+]1c(-c2ccccc2)c2cc(N)ccc2c2ccc(N)cc21 | inactive | –
CC(C)(C)CC(C)(C)c1ccc(O)cc1 | 43.3 µM (active) | –
COc1cccc2c1C(=O)c1c(O)c3c(c(O)c1C2=O)C[C@@](O)(C(=O)CO)CC3OC1CC(N2CCOC(OC)C2)C(O)C(C)O1 (stereo not given in full) | – | 10.2% [at 42.5 µM] (inactive)
O=C(Cl)CCl | – | -0.0556% (inactive)
Nc1ccc(Cl)cc1 | inactive | –
CCC1CCC(=O)O1 (stereo not given) | – | 0.299% (inactive)
CN(C)c1ccccc1 | inactive | –
